Measured values reported in PubChem BioAssay AID1345083 (National Center for Advancing Translational Sciences (NCATS), 2018).
Among all 94,000 compounds or so, about 6,200 (6.6%) were called active. Inconclusive results (about 31%) are left out. The call rests on the fitted dose curve; in most records, active means well fitted inhibition curve with a large enough effect; inconclusive means small, poorly fitted or top-dose-only effect; inactive means flat fitted curve, though single readings scatter. The entries come from a sample that favours actives as a whole.

Assay: Cytotoxic Profiling in HEK 293 Cell Line of Diverse Libraries Using Quantitative High-Throughput Screening; further: nearly all actives have a fitted effect of over 60% in size
Conditions: HEK 293 viability, ATP luminescence (CellTiter-Glo), 48-72 h; series mostly up to 115 µM; activity change, negative = cytotoxicity: at the top concentration
From the text: Cell-based phenotypic screening is a commonly used approach to discover biological pathways, novel drug targets, chemical probes and high-quality hit-to-lead molecules. Many hits identified from high-throughput screening campaign are ruled out through a series of follow-up potency, selectivity/specificity, and cytotoxicity assays. Prioritization of molecules with little or no cytotoxicity for a more in-depth downstream evaluation influence the future direction of projects, so cytotoxicity profiling of the screening libraries at early stage is essential for increasing the likelihood of candidate success. In this study, we analyzed results from a cell-based cytotoxicity screening campaign, comprising nearly 10,000 compounds in NCATS annotated libraries, and over 100,000 compounds in a diversity library, evaluated in four normal cell lines (HEK 293, NIH 3T3, CRL-7250 and HaCat) and a cancer cell line (KB 3-1, a HeLa subline) with overall screening outcomes, hit rates, pan-activity and selectivity. For the annotated library, we also examined the primary targets and mechanistic pathways regularly associated with cell death. To our knowledge, this is the first study to use high-throughput screening to profile large libraries for cytotoxicity assessment in both normal and cancer cell lines. In summary, the results generated here constitutes a valuable resource for the scientific community and provides insight on identifying cytotoxic compounds with particular mechanisms of action, and prioritizing compounds with suitable cytotoxicity profile for further evaluation.
HEK 293 cells were seeded into white 1536-well plates using a Multidrop Combi peristaltic dispenser (ThermoFisher, Waltham, MA) at a density of 250 cells/well in 5 uL of medium respectively. A pintool (Kalypsys) was used to transfer 23 nL of compound solution to the 1536-well assay plates. After 48 or 72 hr incubation at 37 degree Celsius, 5% CO2 and 95% humidity, 2.5 uL of CellTiter-Glo (Promega) was dispensed into each well using a dispenser (Aspect Automation, St. Paul, MN) with solenoid valves (Lee Valves, Westbrook CT). Plates were left at room temperature for 10 min before imaging the ATP-coupled luminescence using a ViewLux microplate imager (PerkinElmer, Waltham, MA).
On the % scale 0 is the no-effect control and ±100 the full control effect; potency means the concentration at half of the fitted maximal effect.

Structure (SMILES) | activity change, negative = cytotoxicity | Potency | outcome
Cc1nc(N2CCC(NC(=O)c3ccc4c(c3)OCO4)CC2)cc(C(F)(F)F)n1 | -17.7% (inactive) | – | –
COCCNC(=O)C(C)[C@@H]1CC[C@@]2(C)CC[C@H](NC(=O)c3ccccc3)[C@@H](C)[C@@H]2[C@H]1O (some centres undefined) | -10.3% [at 172 µM] (inactive) | – | –
O=C1Cc2c(-c3ccc(Oc4ccccc4)cc3)n[nH]c2CN1CCc1ccncc1 | – | 79.4 µM (active) | –
COc1cncc(-c2cccc(COc3ccc4c(cnn4CC[S+](C)(=O)[O-])c3)c2)c1 | – | 56.2 µM (active) | –
CCOc1ccc(NC(=O)Cn2nc3n(c2=O)CCN(Cc2ccccc2C)C3=O)cc1 | – | – | inactive
CN1C(=O)CC[C@]2(C(=O)NCc3ccc4c(c3)OCO4)CCCC[C@@H]12 | 4.76% (inactive) | – | –
CN(C)CC1(O)CCC2(CCN(C(=O)c3ccc4ccccc4n3)CC2)CC1 | -3.02% (inactive) | – | –
O=C(N[C@@H]1CN(c2ncccn2)C[C@H]1CO)c1ccco1 | -4.45% (inactive) | – | –
CC(=O)NC1(C)CCN(Cc2cccc(-c3ccc(C(=O)c4ccccc4)cc3)c2)C1 (centres undefined) | – | 39.8 µM (active) | –
Cc1oc(-c2cccc(Oc3ccccc3)c2)nc1CN1CCOC(CCN)C1 (centres undefined) | – | 28.2 µM (active) | –
O=C(NCCc1ccccc1)c1ccc2oc(-c3cccnc3)nc2c1 | -15.5% (inactive) | – | –
COCCn1c(=O)n([C@H]2CCCN(C(=O)c3ccccc3F)C2)c2ncccc21 | -4.8% (inactive) | – | –
O=C(Nc1ccc(F)cc1)c1cn2cc(-c3ccc(C(F)(F)F)cc3)sc2n1 | -0.955% (inactive) | – | –
COc1ccc2c(c1)OCC(C(=O)N1CCCN(c3ncccn3)CC1)C2 (centres undefined) | -3.67% (inactive) | – | –
COc1cccc(-c2cc(C(=O)N3CCN(C(C)=O)CC3)c3cnn(C)c3n2)c1 | -18.6% (inactive) | – | –
CN1CCC(N2CCC[C@H]2c2nc(-c3ccc(OC4CCCCC4)nc3)no2)CC1 | – | 28.2 µM (active) | –
COc1cc2c(cc1C(=O)N1CCC3(CCCN(C)C3=O)C1)CCC2 (centres undefined) | -14% (inactive) | – | –
O=C(NCC1CCN(c2cc(-c3ccc(Cl)cc3)[nH]n2)CC1)c1ccc(=O)[nH]c1 | -5.24% (inactive) | – | –
Cc1cc(C(=O)N2CCCCC2c2noc(COc3ccc(F)cc3)n2)nn1C (centres undefined) | -29.3% (inactive) | – | –
CN1c2cc(C(=O)N3CCC(C(N)=O)CC3)ccc2C(=O)N2CCCCC21 (centres undefined) | 4.63% (inactive) | – | –
COc1ccccc1CN1CC[C@H](CNC(C)=O)[C@H](N(C)C)C1 | -6.07% (inactive) | – | –
COc1ccc(OCc2nc(C(=O)N3CCCC(C)(CO)C3)co2)cc1 (centres undefined) | -24.8% (inactive) | – | –
COCc1nc(C2CCN(C(=O)c3ccoc3)C2)no1 (centres undefined) | – | – | inactive
CCCc1nc(NCC(c2ccccn2)N2CCOCC2)c2cnn(C)c2n1 (centres undefined) | -0.509% (inactive) | – | –
O=C(O)CCC(=O)N1Cc2[nH]cnc2C[C@H]1c1nc(-c2ccc3ccccc3c2)no1 | 2.68% [at 172 µM] (inactive) | – | –

Structure (SMILES) | activity change, negative = cytotoxicity | Potency | outcome
COc1ccc(-c2cc(N3CCCC(NC(=O)c4cc(F)ccc4Cl)C3)n[nH]2)cc1 (centres undefined) | – | 28.2 µM (active) | –
COc1ccc(CNC(=O)c2ccc3c(c2)N(C)C2CCCCN2C3=O)c(OC)c1 (centres undefined) | 1.55% (inactive) | – | –
CC(c1ccon1)N(C)Cc1cnc(S(=O)(=O)C(C)C)n1Cc1ccccc1F (centres undefined) | -13.1% (inactive) | – | –
COC(=O)N1CCCC(C(=O)N2CCC3(CC2)CC(=O)Nc2ccccc2O3)C1 (centres undefined) | -25.2% (inactive) | – | –
CN1C(=O)CS(=O)(=O)C12CCN(C(=O)C1(c3ccccc3)CC1)CC2 | -2.32% (inactive) | – | –
O=C(NCCc1ccccc1)c1nc2sccn2c1-c1ccccc1 | -15.6% (inactive) | – | –
COc1ccc(-c2cc(N3CCN(C(=O)c4ccncc4)CC3)n[nH]2)cc1 | -19.5% (inactive) | – | –
O=C(NCc1cccnc1)C1CCCN(c2cnn(Cc3ccccc3)c(=O)c2)C1 (centres undefined) | -21.1% (inactive) | – | –
COc1ccc(CNC(=O)Cn2cccc2-c2nc(-c3ccc(F)cc3)no2)cc1 | -3.89% (inactive) | – | –
CC(C)N1CCC(OCCCNC(=O)C2Cn3cccc3C(=O)N2)CC1 (centres undefined) | 2.23% (inactive) | – | –
Cc1ccccc1CN1CCC(N2CCCC(C(=O)NC3CC3)C2)CC1 (centres undefined) | -0.659% (inactive) | – | –
CN(C)C[C@H]1O[C@@H]2C[C@@H](CC(=O)N3CCC(F)(F)C3)O[C@@H]2[C@@H]1O | – | – | inactive [at 172 µM]
CC(C)Cc1cc(CNc2nc(C(C)(C)C)nc3c2cnn3C)no1 | – | 35.5 µM (active) | –
CCNC(=O)N1CCC(n2c(C)cnc2C2CC2)CC1 | – | – | inactive
COCCc1noc(CC2CCOC3(CCN(C(=O)Nc4ccc5c(c4)OCCO5)CC3)C2)n1 (centres undefined) | -16.7% (inactive) | – | –
Cc1ccc(S(=O)(=O)N2CCCC(CCC(=O)N(C)C)C2)cc1 (centres undefined) | -7.42% (inactive) | – | –
Cc1ccc(CNC(=O)c2ccc3c(c2)N(C)C2CCCCN2C3=O)cc1C (centres undefined) | -7.81% (inactive) | – | –
O=C(N1CCN(c2cc(-c3ccc(Cl)cc3)[nH]n2)CC1)C1(c2ccccc2)CC1 | – | 44.7 µM (active) | –
O=C1CC(c2nc(-c3ccc4nc[nH]c4c3)no2)CN1Cc1ccncc1 (centres undefined) | 1.22% (inactive) | – | –
O=C(NCc1nnc2ccccn12)C1NCCc2[nH]cnc21 (centres undefined) | 0.78% (inactive) | – | –
COC(=O)COc1cccn2c(=O)c(-c3cc(C)n(-c4ccc(C)cc4C)n3)c(C)nc12 | -13.2% (inactive) | – | –
O=C(c1cccs1)C1CCCN(C(=O)COc2ccc(F)cc2F)C1 (centres undefined) | -46.5% (inactive) | – | –
Cc1cccc(CNC(=O)C2Cn3cccc3C(=O)N2CC(C)C)c1 (centres undefined) | -18.7% (inactive) | – | –
CCCN1C(=O)NC(CC(=O)N2CCC(O)(c3ccc(C)cn3)CC2)C1=O (centres undefined) | -16.1% (inactive) | – | –
